Assay results as given in PMC4336329 (PLoS ONE, 2015).
In all, about 310,000 compounds went through this assay and about 14,000 (4.5%) showed an effect of 50% or more. The effect is printed as a negative number. What follows is part of a selection rich in strong results, with near analogues and random picks from the rest.

molecular target: human ether-à-go-go-related gene (hERG) potassium channel (human, UniProt Q12809); assay: primary screen, population patch clamp on CHO cells stably expressing hERG; higher = less effect of the substance
Sequence (Q12809 whole entry, looked up): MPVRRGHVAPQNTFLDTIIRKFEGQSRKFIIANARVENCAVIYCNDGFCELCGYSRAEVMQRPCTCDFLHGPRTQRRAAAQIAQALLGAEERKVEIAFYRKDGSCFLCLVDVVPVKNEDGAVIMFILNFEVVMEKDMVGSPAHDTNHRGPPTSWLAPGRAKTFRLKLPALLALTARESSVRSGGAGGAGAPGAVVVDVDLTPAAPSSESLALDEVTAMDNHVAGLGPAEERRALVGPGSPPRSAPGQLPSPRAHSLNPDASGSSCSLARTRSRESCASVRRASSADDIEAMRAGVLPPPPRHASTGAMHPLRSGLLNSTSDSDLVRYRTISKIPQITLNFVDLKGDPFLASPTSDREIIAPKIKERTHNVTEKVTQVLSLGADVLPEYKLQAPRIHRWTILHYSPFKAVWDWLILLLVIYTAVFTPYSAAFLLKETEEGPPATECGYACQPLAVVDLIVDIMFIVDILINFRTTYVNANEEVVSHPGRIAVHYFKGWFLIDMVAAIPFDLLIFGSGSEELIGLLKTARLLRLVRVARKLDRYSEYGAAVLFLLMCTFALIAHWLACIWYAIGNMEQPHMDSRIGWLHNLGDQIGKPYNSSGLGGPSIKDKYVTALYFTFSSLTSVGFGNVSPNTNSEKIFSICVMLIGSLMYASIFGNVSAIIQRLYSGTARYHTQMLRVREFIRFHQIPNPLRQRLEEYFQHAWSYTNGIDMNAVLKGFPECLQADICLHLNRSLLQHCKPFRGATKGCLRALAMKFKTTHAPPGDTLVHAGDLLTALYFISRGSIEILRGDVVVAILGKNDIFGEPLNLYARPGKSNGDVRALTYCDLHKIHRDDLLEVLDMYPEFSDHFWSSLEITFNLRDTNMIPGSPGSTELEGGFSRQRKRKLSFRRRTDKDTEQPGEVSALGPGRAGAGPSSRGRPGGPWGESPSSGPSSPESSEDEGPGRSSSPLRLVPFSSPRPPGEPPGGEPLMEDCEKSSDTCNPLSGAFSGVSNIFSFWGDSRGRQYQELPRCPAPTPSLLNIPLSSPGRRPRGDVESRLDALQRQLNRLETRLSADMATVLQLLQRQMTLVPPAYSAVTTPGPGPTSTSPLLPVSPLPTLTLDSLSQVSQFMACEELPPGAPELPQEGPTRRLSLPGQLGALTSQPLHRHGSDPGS
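Further: peak tail current of the secondary pulse compared with the same well before compound.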

| Compound | hERG current change (%, negative = inhibition) at 10uM |
| --- | --- |
| COCCn1c(SCC(=O)OCc2ccccc2)nc2c1c(=O)[nH]c(=O)n2C | -25.6% |
| CC(C)NC(=O)CSc1nc(N)c(NC(=O)c2ccco2)c(=O)[nH]1 | 14.7% |
| Cl.N[C@@H](CO)c1nnc([C@H](CC(=O)O)NC(=O)C2CCNCC2)o1 | 16.7% |
| CCCCP(=O)(CCCC)Cc1ccccc1O | 13.9% |
| COC(=O)CN1C(c2ccccc2)=Nc2ccc(Cl)cc2C1c1ccccc1 (stereo not drawn) | -66.4% |
| CCCc1nnc(SCC(=O)N2CCOCC2)n1CC1CCCO1 (stereo not drawn) | 23.6% |
| CCOC(=O)c1cnc2c(C)cccc2c1NCCc1ccc(OC)c(OC)c1 | -66.9% |
| CC1CCc2c(sc3nc4n(c(=O)c23)CCS4)C1 (stereo not drawn) | -10.3% |
| CCn1c(N2CCN(C(=O)NC3CCCCC3)CC2)nc2ccccc21 | -32.5% |
| Cc1ccccc1OCC(=O)Nc1cc(S(=O)(=O)N2CCCCC2)ccc1N1CCN(C)CC1 | -28.3% |
| COc1cccc(-c2nc(CS(=O)(=O)CC(=O)NC3CC3)c(C)o2)c1 | 16.1% |
| CC(C)(C)NC(=O)CN(C(=O)C1CSC(=O)C1)c1ccccc1F (stereo not drawn) | -0.923% |
| Cc1ccc(C(=O)C[n+]2cc(-c3ccccc3)n3c2CCCCC3)cc1.[Br-] | -11.3% |
| O=C(CO/N=C/c1ccc(OC(F)F)cc1)NC1CCCC1 | -49% |
| O=C(N/N=C/c1ccc(Br)s1)c1cccc([N+](=O)[O-])c1 | 12.2% |
| CCOc1ccc(N(C)Cc2cc(=O)oc3ccc(OCC)cc23)cc1 | -1.17% |
| COc1ccc(/C=N\NC(=O)c2ccccc2[N+](=O)[O-])cc1COc1c(F)c(F)c(F)c(F)c1F | 8.06% |
| CSc1nc(N)nc(SCCS(=O)(=O)c2ccc(Cl)cc2)c1C#N | -3.5% |
| COc1ccc(N2CCN(C(=O)C(=O)c3c(C)n(C)c4ccccc34)CC2)cc1 | 10.4% |

| Compound | hERG current change (%, negative = inhibition) at 10uM |
| --- | --- |
| CCOC(=O)c1sc2nc(CC(=O)OC)nc(NCC(=O)OC)c2c1C | -9.05% |
| CC1(C)CC(NCCC(c2ccccc2)c2ccco2)CCO1 (stereo not drawn) | -52.5% |
| O=C(O)Cn1c2c(c3ccccc31)CCCC2 | 7.39% |
| O=C1C(C2=NC(c3ccccn3)C3C(=O)N(c4ccc(Cl)cc4Cl)C(=O)C23)=C(O)c2ccccc21 (stereo not drawn) | -4.11% |
| O=C(O)/C=C\C(=O)Nc1ccc(N2CCN(c3cccc(Cl)c3)CC2)cc1 | 10.2% |
| Cc1ccc(N2CC(C(=O)Nc3ccc(S(=O)(=O)N4CCCC4)cc3)CC2=O)cc1 (stereo not drawn) | -8.07% |
| O=C1c2ccccc2NC(c2ccc(O)cc2)N1Cc1ccco1 (stereo not drawn) | -24.3% |
| CCN(CC(=O)NCc1ccc(Cl)cc1)C(=O)c1cnc(Cl)c(Cl)c1 | 5.29% |
| OCCC1CN(CC#Cc2ccccc2)CCN1C1CCCC1 (stereo not drawn) | -46.2% |
| O=C(/C=C/Nc1ccc(S(=O)(=O)Nc2ncccn2)cc1)c1cccs1 | 4.26% |
| Cc1ccc(NC(=O)CN(C)C(=O)C(C)OC(=O)CNC(=O)c2ccc(Cl)c([N+](=O)[O-])c2)cc1 (stereo not drawn) | -43% |
| O=C(CSc1ccc2nnc(-c3ccccn3)n2n1)Nc1ccccc1 | -23.4% |
| Cc1ccc(S(=O)(=O)c2nc(Nc3nccs3)sc2Cl)cc1 | 11.6% |
| Cc1ccccc1C(=O)NC1CCN(Cc2nnnn2C(C)(C)C)CC1 | 17.7% |
| COc1ccc(CCC(=O)NCCS(=O)(=O)N2CCN(c3ccccc3F)CC2)cc1 | -63.2% |
| N#Cc1ccccc1OCc1nnc(-c2ccccc2Br)o1 | 14.1% |
| Cc1cc2c(cc1S(=O)(=O)NCCc1ccc(Cl)cc1)OCC(=O)N2 | -21.3% |
| Cc1ccc(-c2nc(C#N)c(NCCN3CCCCC3)o2)cc1 | -55.8% |
| CCc1noc(C)c1C(=O)Nc1cc(S(=O)(=O)N2CCOCC2)ccc1OC(C)C | -45.1% |

| Compound | hERG current change (%, negative = inhibition) at 10uM |
| --- | --- |
| COc1ccccc1NCCC(=O)OCC(=O)NCc1ccco1 | 23.7% |
| CCn1c(SCC(=O)Nc2nc(C)c(C)s2)nnc1-c1cccs1 | -73.4% |
| O=C(N/C(=C\c1ccco1)C(=O)N1CCCC1)c1ccccc1 | 1.23% |
| CC(CCc1ccccc1)NC(=O)CNC(=O)N1CC(=O)Nc2ccccc21 (stereo not drawn) | -2.77% |
| Fc1ccc(N/N=C(/c2ccccc2)c2ccccn2)cc1 | -12.5% |
| COc1ccc(C2=NS(=O)(=O)N(C)C(C(=O)NCc3ccc4c(c3)OCO4)=C2)cc1 | -63.3% |
| CCOC(Cn1cc(C)c(=O)[nH]c1=O)OCC | -2.39% |
| COc1ccccc1C1OC(c2cccc([N+](=O)[O-])c2)=NN1C(C)=O (stereo not drawn) | -62% |
| Cn1c(=O)c2sccc2n2c(CCCC(=O)NCc3ccco3)nnc12 | -1.92% |
| CC1CN(CC(O)COc2ccccc2C(C)(C)C)CC(C)O1.Cl (stereo not drawn) | -10.1% |
| CNS(=O)(=O)c1cc(O)c2c(S(=O)(=O)NC)cccc2c1 | 11% |
| Cc1c(C(=O)N2CCCCC2)c(S(=O)(=O)Nc2ccc(F)cc2F)c(C)n1C | 21.9% |
| CCN1CCN(c2nn3c(=O)c4ccccc4nc3c3ccccc23)CC1 | -72.7% |
| O=C(c1ccccc1)c1cccn1CC(=O)N1CCCCCC1 | 5.2% |
| COc1nc(OC)nc(N2CCC(C(=O)NCc3ccc(F)cc3)CC2)n1 | -44.9% |
| COCCn1nnnc1C(c1ccc(Cl)cc1)N1CCSCC1.Cl (stereo not drawn) | -51.9% |
| CCN(C(=O)C(C)OC(=O)CCCNC(=O)c1ccc(Cl)cc1)c1ccccc1 (stereo not drawn) | -25.1% |
| Cc1ccc(Cc2nnc(SCC(=O)Nc3c(C)cccc3C)[nH]c2=O)cc1 | -9.17% |
| CC(C)=C(NC(=O)c1ccccc1)C(=O)NCCc1nc2ccccc2[nH]1 | 9.91% |
